This note sets out measurements from PubChem BioAssay (NCI).

Assay in all cases: NCI-60 one-dose screen, 48 h (100 = growth as untreated, 0 = no growth, -100 = all killed)
Common to all, as to settings: 10 µM

For experiment [1], the system named is DU-145 prostate.
Experiment [2] relates to K-562 leukemia.
Experiment [3] relates to MALME-3M melanoma.
Experiment [4] relates to MDA-MB-231 breast.
The subject of experiment [5] is RXF 393 renal.
Experiment [6] relates to SF-268 CNS.
Experiment [7] deals with SF-295 CNS.
Experiment [8] deals with SF-539 CNS.
In experiment [9] the test system is M14 melanoma.
In experiment [10] the test system is UACC-257 melanoma.

This is part of a sample that, as a whole, favours compounds with a hit. Of some 83,000 tested, about 20% had one in any assay.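 Values shown are percent growth following 48 h exposure of cells in 96-well plates to a single concentration of compound; below 10 was considered active.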 Unmarked numbers belong to inactive results. Activity calls are given as the source filed them.

Regarding `COc1cccc(COC(=O)Nc2ccccc2)c1OC`, the growth in experiment [1] was 104%; in experiment [2] it was 102%; in experiment [3], 105%; in [4] it was 104%; in [5], 95.8%; in experiment [6], 114%. Moreover, the growth in experiment [7] is 88.5%; in [8], 107%; in experiment [9], 105%.
Take `CN(C)c1ccc(C(c2ccc(O)cc2)c2ccc(N(C)C)cc2)cc1`: the growth in [1] was 101%; in experiment [2], 49.9%; in experiment [3], 91.5%; in [4], 87.3%; in experiment [5] it was 112%; in experiment [6], 92.1%. In addition, the growth in experiment [7] is 103%; in experiment [8] it was 104%; in [9], 89.3%.
Turning to `CC(=O)OCC1CCCO1` (configuration not stated), the growth in [1] was 109%; in [2] it was 94.5%; in experiment [3], 99.2%; in experiment [4], 103%; in [5], 103%; in [6], 107%. The growth was 101% in [7], 114% in experiment [8] and 110% in [9].
Take `CC[N+](C)(CC)CCO`: the growth in experiment [1] was 112%; in experiment [2], 99.6%; in [3], 103%; in experiment [4], 98.6%; in experiment [5], 88.5%; in experiment [6], 112%. Moreover, the growth in experiment [7] is 99.5%; in experiment [8] it was 108%; in [9] it was 104%.
In the case of `COc1ccc(C(=O)C(Br)C(Br)C(=O)O)cc1` (configuration not stated), the growth in experiment [1] was 111%; in experiment [2] it was 109%; in experiment [3], 109%; in experiment [4] it was 111%; in [5], 106%; in experiment [6], 108%. The growth is 108% in experiment [7], 99.5% in [8] and 89.2% in experiment [9].
Turning to `S=C1NCc2cncnc2N1`, the growth was 112% in experiment [1]; 93% in experiment [2]; 112% in experiment [3]; 132% in [4]; 105% in [5]; 107% in [6]. The growth was 94.2% in [7], 92.7% in [8] and 103% in experiment [9].
As to `O=[N+]([O-])c1ccc(N=Nc2ccc(O)c3ccccc23)cc1`, the growth is 66.9% in experiment [1]; 22.1% in [2]; 57.8% in [3]; 36.8% in [4]; 60.1% in experiment [5]; 45.9% in experiment [6]. The growth is 75.4% in experiment [8] and 17% in [10].
On to `OC1CCCc2ccccc21` (configuration not stated), for which the growth in experiment [1] is 114%; in [2] it was 97.9%; in [3], 78.8%; in experiment [4], 117%; in experiment [6], 116%; in experiment [7], 93.2%. In addition, the growth in experiment [8] is 96.4%.
On to `Cc1ccncc1C(N)=O`, for which the growth in experiment [1] is 106%; in experiment [2], 101%; in [3] it was 106%; in [4], 116%; in [6], 98.2%; in [7], 120%. Moreover, the growth was 95.7% in [8], 110% in experiment [10] and 103% in [9].
`CCCCC(=O)c1ccc(OC)cc1`: the growth in [1] is 104%; in [2] it was 105%; in [3], 94%; in experiment [4], 109%; in [6] it was 107%; in [7], 92%. Besides, the figures for the growth in [8], in [10] and in experiment [9] were 110%, 91.2% and 99.4%, respectively.
Turning to `COc1cc(CN)ccc1O`, the growth in experiment [1] is 91.2%; in [2] it was 71.7%; in experiment [3], 79.3%; in [4] it was 86.9%; in [5], 95%; in experiment [6], 100%. Moreover, the growth was 94.9% in [8], 94.1% in [10] and 101% in experiment [9].
`c1ccc(CN2COc3c(ccc4c3OCN(Cc3ccccc3)C4)C2)cc1`: the growth in [1] is 25.3%; in experiment [2] it was 3.62% (active); in experiment [3], 28.4%; in [4], 1.06% (active); in experiment [6], 15.1%; in experiment [7] it was 0.773% (active). Further, the growth was -21.5% (active) in [8], 12.1% in [10] and -0.269% (active) in experiment [9].
As to `CN(C)/N=C/c1ccccc1O`, the growth is 125% in [1]; 120% in [2]; 109% in experiment [3]; 106% in [4]; 106% in [6]; 112% in [7]. The growth was 94.6% in experiment [8], 109% in experiment [10] and 106% in [9].
For the compound `Cc1ccccc1C1N=C2Oc3ccccc3C=C2C(=O)N1` (configuration not stated), the growth was 20.4% in [1]; 24.2% in [2]; 51.8% in experiment [3]; 32.5% in [4]; -4.6% (active) in experiment [5]; 53.7% in [6]. Also, the growth was -5.32% (active) in experiment [8], 56.2% in [10] and -24.7% (active) in experiment [9].
On to `NCCCN`, for which the growth is 107% in [1]; 103% in experiment [2]; 95.5% in [3]; 106% in [4]; 115% in experiment [5]; 103% in [6]. Also, the growth in experiment [8] is 102%; in experiment [9], 112%.
Consider `CC(C)(O)C#CC#CC(C)(C)O`, for which the growth in experiment [1] was 113%; in experiment [2] it was 93.6%; in experiment [3], 107%; in [4], 105%; in experiment [6], 106%; in experiment [7], 95.1%. Moreover, the growth in experiment [8] is 93.8%; in experiment [10], 94.4%; in [9], 107%.
As for `O=C(O)c1ccccc1NCc1ccco1`, the growth is 118% in experiment [1]; 104% in experiment [2]; 108% in [3]; 104% in experiment [4]; 111% in experiment [6]; 114% in experiment [7]. In addition, the growth is 103% in experiment [8], 143% in experiment [10] and 102% in experiment [9].
For the compound `C#CC(C)(O)c1ccc(Cl)cc1` (configuration not stated), the growth was 112% in experiment [1]; 91.3% in experiment [2]; 125% in experiment [3]; 102% in experiment [4]; 103% in experiment [6]; 90.8% in [7]. The growth in [8] is 96.3%; in experiment [10], 101%; in [9] it was 98.8%.
As for `CCN(CC)CCCC(C)Nc1ccnc(/C=C/c2ccc(Cl)cc2)c1` (configuration not stated), the growth in [1] was 49.6%; in experiment [2], 0.277% (active); in [3], -60.6% (active); in experiment [4], -28.3% (active); in [5], -61.8% (active); in [6] it was 9.89% (active). Further, the growth was -69.2% (active) in experiment [8], -77.7% (active) in experiment [10] and -85.9% (active) in [9].
For the compound `O=P(O)(O)OCC(O)CO` (configuration not stated), the growth in [1] is 107%; in experiment [2], 113%; in [3], 110%; in experiment [4], 111%; in experiment [5], 107%; in experiment [6], 108%. Also, the growth in experiment [8] was 105%; in experiment [10], 102%; in experiment [9], 101%.
As for `CC(=O)OCCO`, the growth in [1] was 110%; in experiment [2], 103%; in experiment [3] it was 93.5%; in experiment [4] it was 121%; in experiment [5] it was 105%; in experiment [6] it was 106%. For the same compound, the growth is 104% in experiment [8], 102% in [10] and 105% in experiment [9].
Take `Nc1nc(N)c2cc(S(=O)(=O)c3cccc(C(F)(F)F)c3)ccc2n1`: the growth in experiment [1] was 48%; in experiment [2], 17.7%; in experiment [3] it was 63.8%; in experiment [4] it was 67.9%; in experiment [5], 62.2%; in [6], 29.2%. The growth in experiment [8] was 51.4%; in [10] it was 43.7%; in [9], 44.5%.
For `COc1ccccc1N1CCN(C(=S)Nc2ccccc2)CC1`, the growth in [1] is 100%; in [2], 81.8%; in [3], 97.3%; in experiment [4] it was 101%; in experiment [5] it was 100%; in experiment [6], 99.3%. For the same compound, the growth was 106% in experiment [8] and 100% in experiment [9].
As to `O=C(Cc1ccccc1)Cc1ccccc1`, the growth was 113% in [1]; 110% in experiment [2]; 115% in experiment [3]; 109% in experiment [4]; 103% in [6]; 108% in [7]. In addition, the growth is 101% in experiment [8], 93.1% in [10] and 102% in experiment [9].
With `CCCCCCCCCCC1CO1` (configuration not stated), the growth in experiment [1] was 108%; in [2] it was 102%; in experiment [3], 103%; in experiment [4] it was 111%; in experiment [5] it was 103%; in experiment [6] it was 106%. The growth in [8] was 105%; in [10], 96.4%; in experiment [9], 108%.
On to `COc1cc2c3cc1Oc1c(OC)c(OC)cc4c1C(Cc1ccc(O)c(c1)Oc1ccc(cc1)CC3N(C)CC2)N(C)CC4` (configuration not stated), for which the growth in [1] was 33.4%; in experiment [2] it was 0.419% (active); in experiment [3], -79.3% (active); in experiment [4] it was -24.1% (active); in [5] it was -14.9% (active); in experiment [6] it was 36.2%. The growth is -23.5% (active) in experiment [8], -62.2% (active) in [10] and -77.8% (active) in [9].
Consider `O=S(=O)(Cc1ccccc1)c1ccccc1`, for which the growth is 107% in [1]; 103% in experiment [2]; 106% in experiment [3]; 121% in [4]; 102% in experiment [5]; 101% in experiment [6]. The values for the growth in experiment [8], in experiment [10] and in [9] were 97.7%, 107% and 104%, respectively.
Regarding `CCS(=O)(=O)c1cc(=O)[nH]c(=O)[nH]1`, the growth in experiment [1] was 109%; in experiment [2], 128%; in [3] it was 56.9%; in [4], 101%; in experiment [6], 105%; in experiment [7], 122%. Also, the results for the growth in experiment [8], in [10] and in experiment [9] were 111%, 44.4% and 87.1%, respectively.
`CC1NC(=O)NC1CCCCCC(=O)O` (configuration not stated): the growth is 108% in experiment [1]; 125% in [2]; 106% in experiment [3]; 91.4% in [4]; 105% in [5]; 96.5% in experiment [6]. Further, the growth is 105% in experiment [8], 86.6% in experiment [10] and 95% in [9].
As to `Nc1ccc(N=Nc2ccc(O)cc2)c(N)n1`, the growth is 79.3% in [1]; 39.2% in experiment [2]; 72% in experiment [3]; 73.7% in experiment [4]; 91.6% in experiment [5]; 73.1% in experiment [6]. Besides, the growth in experiment [8] is 66.5%; in [10] it was 97.9%; in experiment [9], 70.9%.
For the compound `COc1cccc(O)c1O`, the growth in [1] was 27%; in [2], 78.4%; in experiment [3], 67%; in experiment [4], 85.5%; in experiment [5], 72.7%; in experiment [7], 104%. Also, the growth was 20.6% in [8], 72.3% in experiment [10] and 44.6% in [9].
For the compound `COC(=O)/C=C1\Sc2cc(F)ccc2NC1=O`, the growth is 126% in experiment [1]; 91.2% in experiment [2]; 102% in [3]; 107% in experiment [4]; 110% in experiment [6]; 118% in experiment [7]. In addition, the growth in experiment [8] was 104%; in experiment [10] it was 91%; in experiment [9], 93.3%.
Regarding `NC(CSC(c1ccccc1)(c1ccccc1)c1ccccc1)C(=O)O` (configuration not stated), the growth in experiment [1] is 29.9%; in [2] it was 14.5%; in [3], 51.1%; in experiment [4], 4.8% (active); in experiment [5], 3.38% (active); in experiment [6] it was 43.3%. Moreover, the growth is 10.3% in experiment [8], 52.3% in [10] and 13.6% in experiment [9].
